Screening results deposited in PubChem BioAssay by National Center for Advancing Translational Sciences (NCATS).
Only some compounds are listed: those with a hit (about 6.3% of all), similar ones and a draw of the others.
RORgamma inh = qHTS for inhibitors of ROR gamma transcriptional activity; Nuclear receptor ROR-gamma (Mus musculus), P51450; Drosophila S2 Gal4-RORgamma UAS-luciferase reporter, 20 h; Potency, µM (highest dose often 53.6 µM), for inactives: at the highest dose activity change, negative = inhibition, most hits filed as inhibitors; hit rate 5.4% among 310,000; also: % is scaled to controls: 0 for no effect and ±100 for the full control effect; nearly all actives have a fitted effect of over 60% in size
Target sequence (P51450 whole entry, looked up, the tested form may be a part): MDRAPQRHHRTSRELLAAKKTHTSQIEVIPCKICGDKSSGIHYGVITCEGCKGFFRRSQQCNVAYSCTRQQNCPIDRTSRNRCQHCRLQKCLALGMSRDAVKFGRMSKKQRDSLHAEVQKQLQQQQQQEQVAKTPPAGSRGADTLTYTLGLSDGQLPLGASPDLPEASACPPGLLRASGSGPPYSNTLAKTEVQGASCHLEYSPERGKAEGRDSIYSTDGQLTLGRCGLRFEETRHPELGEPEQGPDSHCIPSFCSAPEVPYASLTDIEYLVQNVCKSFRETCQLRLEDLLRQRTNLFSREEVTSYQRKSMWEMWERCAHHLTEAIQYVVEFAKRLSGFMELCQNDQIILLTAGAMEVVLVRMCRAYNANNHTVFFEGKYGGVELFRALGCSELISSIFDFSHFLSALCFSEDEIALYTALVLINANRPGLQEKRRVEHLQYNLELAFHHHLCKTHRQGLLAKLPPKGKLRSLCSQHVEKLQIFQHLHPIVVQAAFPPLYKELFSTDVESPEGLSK
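Read-out: Photinus luciferase luminescence; inhibitors lower reporter signal. Insect Schneider cells with Gal4-ROR gamma fusion under metallothionein promoter, UAS reporter; 700 uM final copper sulfate induction, 20 hr, ambient temperature.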
VP16 counter = VP16 counterscreen qHTS for inhibitors of ROR gamma transcriptional activity; Drosophila S2 Gal4-VP16 UAS-luciferase, luminescence, 20 h; Potency, µM (top dose mostly 53.6 µM), inactives show top-dose activity, negative = inhibition, usual class: inhibitors; hit rate 3.5% among 310,000; AID 2546, 2010;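 also: Gal4-VP16 expression switched on by copper sulfate through the metallothionein promoter; % is scaled to controls: 0 for no effect and ±100 for the full control effect; nearly all actives have a fitted effect of over 50% in size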
TGFb SMAD3 inh = qHTS for Inhibitors of TGF-b. HepG2 CAGA-GFP TGF-b/SMAD3 reporter, GFP fluorescence, 18 h; TGF-beta stimulated, 500 pg/mL final. hit rate 1.2% among 410,000. Potency, µM (top dose mostly 46.1 µM), inactives show at the highest dose activity, negative = inhibition, most hits filed as inhibitors; also: % is scaled to controls: 0 for no effect and ±100 for the full control effect; nearly all actives have a fitted effect of over 65% in size
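Cell-based qHTS in HEPG2 carrying a CAGA-GFP Smad reporter; compounds added before 500 pg/mL final TGF-beta, 18 h incubation at 37 degrees C, GFP fluorescence quantified per cell by imaging cytometry.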
ATXN viability = Viability Counterscreen for Primary qHTS for Inhibitors of ATXN expression; S2 cells (HEK-293 line with an ATXN2-luciferase reporter) viability, CellTiter-Fluor protease fluorescence, 24 h; Potency, µM (series often up to 56.7 µM), actives largely listed as cytotoxic; hit rate 0.49% among 400,000; AID 651635, 2014; also: nearly all actives have a fitted effect of over 40% in size
HepG2 viability = qHTS for Inhibitors of TGF-b: Cytotox Counterscreen; HepG2 CAGA-GFP viability, ATP luminescence, 18 h; Potency, µM (highest dose often 46.1 µM), for inactives: at the top dose activity change, negative = cytotoxicity, actives largely listed as cytotoxic; hit rate 0.76% among 410,000; AID 588856, 2011
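HepG2 CAGA-GFP cells (1000/well, DMEM with 1% FBS) received compound, then TGF-beta at 500 pg/mL final, and were incubated 18 hours at 37 degrees C. Viability was read by CellTiter-Glo luminescence. Media-only wells were set as complete cell-killing and DMSO as no toxicity.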
ATXN2 expr inh = Primary qHTS for Inhibitors of ATXN expression. HEK-293 ATXN2-luciferase reporter, luminescence, 24 h. Potency, µM (highest dose often 57 µM), for the others: at the top dose activity change, negative = inhibition, actives largely listed as inhibitors. hit rate 0.72% among 360,000; also: % is scaled to controls: 0 for no effect and ±100 for the full control effect; nearly all actives have a fitted effect of over 55% in size
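ATXN2-luciferase reporter cells (luciferase flanked by upstream and downstream ATXN2 gene portions) were treated 24 h at 37 °C with compounds at up to 57 uM. SteadyGlo luminescence gave expression; GF-AFC fluorescence gave viability.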
* hit, by the source's call; i = inactive; ? = inconclusive; / = no result shown; ! = not confirmed by another sample; [ ] = remark or other dose. Calls follow the shape of the dose curve; as a rule, active = well fitted curve in the direction sought with a large enough effect; inconclusive = small, poorly fitted or top-dose-only effect, or another doubt; inactive = no such curve, though single readings can be large; an effect the other way counts as inactive or inconclusive. Potency is read from the fitted curve at half-maximal effect.

SMILES	RORgamma inh	VP16 counter	TGFb SMAD3 inh	ATXN viability	HepG2 viability	ATXN2 expr inh
O=[N+]([O-])c1ccc(NCc2ccccc2)c2nonc12	-2.9%	-4.7%	174.3%	?	-0.7%	-11.7%
COc1cc2c3cc1Oc1cc(ccc1O)C[C@@H]1c4c(cc(OC)c(O)c4Oc4ccc(cc4)C[C@H]3N(C)CC2)CCN1C	-33.3%	?	0.8%	3.98µM*	-5.4%	?
c1ccc(-c2nn(-c3ccccc3)[n+](-c3ccccc3)n2)cc1	/	/	10µM*	?	-51.6%	?
O=C1C=CC(=O)c2c1ccc1c2ccc2ccccc21	?	?	/	i	/	/
Cc1c(CCNS(=O)(=O)c2ccccc2)sc2nc(-c3ccc(Cl)cc3)nn12	/	/	12.6µM*	/	-20.0%	/
O=P1(Oc2ccccc2)CC=CC(COC(c2ccccc2)(c2ccccc2)c2ccccc2)O1 (stereo not drawn)	33.4%	-3.2%	15.8µM*	/	-19.3%	/
Oc1ccc(-c2cccnc2)cc1CNC1CN2CCC1CC2 (stereo not drawn)	/	/	/	i	/	/
CC1CCCC(C)N1c1nnc(NC(=O)Cn2c(=O)oc3ccccc32)s1 (stereo not drawn)	?	14.1µM*	-0.4%	i	-5.8%	-4.6%
Oc1cccc[c]1[Hg][Cl]	1.58µM*	3.55µM*	/	/	/	/
Cc1c(Cl)ccc2sc(N3CCN(C(=O)CCS(=O)(=O)c4ccc(F)cc4)CC3)nc12	/	/	8.91µM*	i	-24.9%	-33.1%
CSc1ccccc1C(=O)C1CCCN(Cc2ccccn2)C1 (stereo not drawn)	11.2µM*	-23.4%	-17.5%	i	-19.6%	-1.4%
C[C@]12CCC3C(CC[C@H]4C[C@H](O)CC[C@]34C)C1C[C@@H](O)[C@H]2O (stereo partly drawn)	/	/	-5.7%	i	14.1µM*	-15.8%
N#CC1c2ccccc2-n2nncc2CN1Cc1cc(Cl)cc(Cl)c1 (stereo not drawn)	/	/	?	3.55µM*	10µM*	4.47µM*
CCOC(=O)c1ccc(N2C(=O)c3n[nH]c(-c4cccs4)c3C2c2ccc(OC)cc2OC)cc1 (stereo not drawn)	/	/	5.01µM*	i	-23.5%	7.7%
Cc1ccc(CN2C3CCCC2CC(NC(=S)NCc2ccccc2)C3)cc1 (stereo not drawn)	2.82µM*	17.8µM*	-21.8%	?	-24.1%	-20.0%
O=c1ccc2cc(O[C@H]3OC(CO)C(O)C(O)C3O)c(O)cc2o1 (stereo partly drawn)	24.9%	6.4%	/	/	/	/
c1ccc2cc3c(cc2c1)-c1cccc2cccc-3c12	-16.7%	2.7%	/	/	/	/
C[C@]12CC[C@H]3[C@@H](CCC4=CC(=O)CC[C@@]43C)[C@@H]1CC[C@@H]2C(=O)O	/	/	/	i	/	7.3%
COC(=O)[C@@H]1C[C@H]1[C@@H](NP(=O)(c1ccccc1)c1ccccc1)c1ccccc1	10µM*	?	7.0%	i	-61.8%	36.0%
Cc1cc(C)c(NC2=NCCCS2)c(C)c1	15.9%	-8.0%	-16.9%	i	-18.7%	-3.4%
Cc1ccccc1-n1c(O)c(/C=C2/C(c3ccccc3)=Nc3ccccc32)c(=O)[nH]c1=O	?	-85.7%	25.1µM*	i	-42.0%	13.2%
Nc1ccccc1C(=O)OCC(O)CO (stereo not drawn)	/	/	/	i	/	6.7%
CCCCC[C@H]1CCCCC[C@@H](O)C[C@@H](O)[C@@H](O)/C=C/C(=O)O1	/	/	/	i	/	2.2%
COCc1cc(C)c(C#N)c(=S)[nH]1	3.98µM*	?	7.7%	i	6.6%	0.3%
CCOC(=O)c1cnc(N2CC2)nc1N	/	/	-8.3%	28.2µM*	-3.1%	15.8µM*
SMILES	RORgamma inh	VP16 counter	TGFb SMAD3 inh	ATXN viability	HepG2 viability	ATXN2 expr inh
CC1CC2CCC(O2)C(C)C(=O)OC(C)CC2CCC(O2)C(C)C(=O)OC(C)CC2CCC(O2)C(C)C(=O)OC(C)CC2CCC(O2)C(C)C(=O)O1 (stereo not drawn)	0.112µM*	0.501µM*	/	/	/	/
Cc1ccc(C(C)C)c(OCCn2c(=O)oc3ccccc32)c1	10µM*	?	?	i	-34.6%	-50.9%
COc1cc2c3cc1Oc1c(OC)c(OC)cc4c1[C@H](Cc1ccc(cc1)Oc1cc(ccc1O)C[C@H]3N(C)CC2)N(C)CC4	/	/	?	14.1µM*	-51.4%	-11.1%
O=C(CSC1c2ccccc2-c2ccccc21)N/N=C/c1ccc(C(=O)O)cc1	-35.0%	-2.2%	5.0%	i	1.2%	-3.1%
CCOc1ccc(S(=O)(=O)NCCc2sc3nc(-c4ccc(C)cc4)nn3c2C)cc1	/	/	14.1µM*	/	0.1%	/
CN1C2CCC1CC(C(=O)OC(CO)c1ccccc1)C2 (stereo not drawn)	1.2%	1.0%	/	/	/	/
COc1cccc(CNC(=O)Cn2c(=O)oc3cc(S(=O)(=O)N4CCCCCC4)ccc32)c1	/	/	?	/	-36.9%	/
O=C(Nc1ccc(Cl)cc1)N1CC2CC(C1)c1cccc(=O)n1C2 (stereo not drawn)	8.5%	9.9%	-4.3%	i	4.7%	29.9%
CN(C)c1ccc(CN2CCc3nc(N4CCN(c5ccccn5)CC4)ncc3C2)cc1	/	/	8.91µM*	?	-32.2%	28.2µM*
C1=C2CCCN[C@H]2[C@@H]2C[C@H]1[C@@H]1CCCCN1C2	/	/	/	/	/	-15.8%
Cc1[nH]c(=O)n(C(C)(C)C)c(=O)c1Cl	3.7%	1.8%	/	/	/	/
CCOC(=O)[C@]12Cc3c(cc(OC)c(OC)c3OC)[C@H]1N(C(C)C)C(=O)c1cc(OC)ccc12	/	/	/	14.1µM*	/	17.8µM*
O=C(NC(=S)N1C[C@H]2C[C@H](C1)c1cccc(=O)n1C2)c1ccc(Cl)cc1	4.47µM*	?	12.9%	i	23.6%	2.6%
O=C(Oc1ccc([N+](=O)[O-])cc1)N1CCN(Cc2cccc(Oc3ccccc3)c2)CC1	/	/	/	/	/	-13.1%
